# From PubChem BioAssay (NCATS)
# Several values for one entry are separate records, joined by “and”; a condition that tells them apart may be missing. Identical values can stand only once. Inconclusive results are not listed. Values without a mark were called inactive. Activity calls are given as the source filed them. The call rests on the fitted dose curve; in most records, active means well fitted cell-killing curve with a large enough effect; inconclusive means small, poorly fitted or top-dose-only effect; inactive means flat fitted curve, though single readings scatter.
# Assay: Cellular viability qHTS for adrenocortical cancer (ACC) cell line SW-13 (AID 1963989); further: nearly all actives have a fitted effect of over 65% in size;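 on activity (max response): cells grown in serum-free medium with ITS supplement; on the % scale 0 is the no-effect control and ±100 the full control effect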
# Conditions: SW-13 ACC cells viability, CellTiter-Glo, 48 h; activity (max response): stronger effect = lower value
# Outline: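 Here, serum-free SW-13 cultures were dosed up to 46 uM. Following 48 h, ATP-dependent luminescence (CellTiter-Glo) reported viable cells, and logistic modeling produced IC50 values.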
# Potency means the concentration at half of the fitted maximal effect.
SMILES,activity (max response),Potency
C[C@@H]1C[C@H]2[C@@H]3C[C@H](F)C4=CC(=O)C(Cl)=C[C@]4(C)[C@@]3(F)[C@@H](O)C[C@]2(C)[C@@]1(O)C(=O)CO,-6.49%,
CCC(C)(CN(C)C)OC(=O)c1ccccc1 (stereo not given),-1.44%,
Cc1cc(O)c(C)c(C)c1O,6.25%,
CCCNC(C)(C)COC(=O)c1ccccc1,-2.6%,
O=C(NCCc1c[nH]c2ccccc12)c1cccnc1,-4.89%,
COc1ccc(-c2c(C)nn3c(NCCN4CCOCC4)cc(C)nc23)cc1OC,10.9%,
CN1[C@@H]2CC[C@H]1CC(NC(=O)n1c(=O)[nH]c3ccccc31)C2 (stereo not given in full),2.49%,
O=C1NCCN1CCN1CCC(c2cn(-c3ccc(F)cc3)c3ccc(Cl)cc23)CC1,,10.3 µM (active)
C[N+](C)(C)CC[N+]1(C)Cc2c(Cl)c(Cl)c(Cl)c(Cl)c2C1,6.09%,
CC[C@@H](C)Nc1cc(C(=O)NC2CC3CC[C@@H](C2)N3c2ccc(C(=O)C3CC3)cn2)c(C)cc1C(N)=O (stereo not given in full),,0.178 µM (active)
NCc1ccc(S(N)(=O)=O)cc1,-8.11%,
CCC(=O)NC[C@H](Cc1ccc(OCCc2nc(-c3ccccc3)oc2C)cc1)N/C(C)=C\C(=O)c1ccc(C(F)(F)F)cc1,-7.93%,
COc1cc2c(Oc3ccc4[nH]c(C)cc4c3F)ccnc2cc1OCC1(N)CC1,,11.2 µM (active)
CCN(Cc1ccncc1)C(=O)C(CO)c1ccccc1 (stereo not given),-0.134%,
NC(Cc1ccc(Cl)cc1)C(=O)O (stereo not given),-3.09%,
COc1ccc([C@@H]2Sc3ccccc3N(CCN(C)C)C(=O)[C@@H]2OC(C)=O)cc1,-9.3% and 4.69%,
CNC1(C)C2CCC(C2)C1(C)C (stereo not given),-10.9%,
CC(C)(C)Sc1c(CC(C)(C)C(=O)O)n(Cc2ccc(Cl)cc2)c2ccc(OCc3ccc4ccccc4n3)cc12,0.331%,
CC(=NNC(=O)c1cccc(S(=O)(=O)N2CCOCC2)c1)c1cc(Cl)ccc1O,,3.55 µM (active)
O=C1OC(CN2CCOCC2)CN1/N=C/c1ccc([N+](=O)[O-])o1 (stereo not given),-3.41%,

SMILES,activity (max response),Potency
c1ccc2sc(SSc3nc4ccccc4s3)nc2c1,-16.2%,
CO[C@H]1O[C@@H]2O[C@@]3(C)CC[C@H]4[C@H](C)CC[C@@H]([C@H]1C)[C@@]24OO3,0.283%,
CN1C(C)(C)CCCC1(C)C,-4.6%,
COc1cc(C=C2CCC/C(=C\c3ccc(O)c(OC)c3)C2=O)ccc1O,,4.61 µM (active)
CCCCC1(COC(=O)CCC(=O)O)C(=O)N(c2ccccc2)N(c2ccccc2)C1=O,6.69%,
CC(C)(C)c1ccc(O)c(O)c1,,10 µM (active)
O=C(CCCCCCC(=O)N/N=C/c1ccc(N(c2ccccc2)c2ccccc2)cc1)NO,,28.2 µM (active)
C=C1C[C@H]2C=Nc3cc(OCCCOc4cc5c(cc4OC)C(=O)N4CC(=C)C[C@H]4C=N5)c(OC)cc3C(=O)N2C1,,0.01 µM (active)
Cn1cc(/C=C/C(=O)c2cccc(F)c2)cc1/C=C/C(=O)NO,9.4%,
CC1(C)OC2=C(C(=O)c3ccccc3C2=O)[C@H](NCc2ccccc2)[C@@H]1O,,3.98 µM (active)
CCCCCCCCCCCCCCCCCCOCC(O)CO (stereo not given),15%,
COc1cccc(Nc2ncnn3ccc(CN4CC[C@@H](N)[C@H](O)C4)c23)c1,,0.316 µM (active)
COC(=O)[C@@H](N)Cc1ccc(O)c(O)c1,-15%,
CO[C@H]1/C=C\C=C(\C)C(=O)NC2=CC(=O)C(NCCN(C)C)=C(C[C@@H](C)C[C@H](OC)[C@H](O)[C@@H](C)/C=C(/C)[C@@H]1OC(N)=O)C2=O,,0.282 µM (active)
CCC1NC(=O)c2cc(S(N)(=O)=O)c(Cl)cc2N1 (stereo not given),11.8%,
COCCNCc1ccc(-c2cc3nccc(Oc4ccc(NC(=S)NC(=O)Cc5ccc(F)cc5)cc4F)c3s2)nc1,,28.2 µM (active)
CCCCCCCCCCCCCCCCOCCCOP(=O)(O)COC(CO)Cn1ccc(N)nc1=O (stereo not given),-4.49%,
O=C([O-])C[O-].[Pt+2],-1.3%,
Cc1c(O)cccc1C(=O)N[C@@H](CSc1ccccc1)[C@H](O)CN1C[C@H]2CCCC[C@H]2C[C@H]1C(=O)NC(C)(C)C,,20.6 µM (active)
Nc1ccc(C(=O)OCC(O)CO)cc1 (stereo not given),13.4%,

# Assay: Cellular viability qHTS for adrenocortical cancer (ACC) cell line NCI-H295R (AID 1963990); further: nearly all actives have a fitted effect of over 60% in size;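 on activity change, negative = viability loss: 0% = DMSO only wells and -100% = full killing with cytotoxic reference compound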
# Conditions: CellTiter-Glo ATP luminescence, 48 h; series mostly up to 46.1 µM; activity change, negative = viability loss: at the top concentration
# Outline: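 Viability of NCI-H295R after 48 h of treatment (final up to 46 uM) measured through cellular ATP luminescence.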
SMILES,"activity change, negative = viability loss",Potency
C[C@@H]1C[C@H]2[C@@H]3C[C@H](F)C4=CC(=O)C(Cl)=C[C@]4(C)[C@@]3(F)[C@@H](O)C[C@]2(C)[C@@]1(O)C(=O)CO,-17.7%,
CCC(C)(CN(C)C)OC(=O)c1ccccc1 (stereo not given),-13.9%,
Cc1cc(O)c(C)c(C)c1O,-19.7%,
CCCNC(C)(C)COC(=O)c1ccccc1,-11.2%,
O=C(NCCc1c[nH]c2ccccc12)c1cccnc1,-20.1%,
COc1ccc(-c2c(C)nn3c(NCCN4CCOCC4)cc(C)nc23)cc1OC,-15.9%,
CN1[C@@H]2CC[C@H]1CC(NC(=O)n1c(=O)[nH]c3ccccc31)C2 (stereo not given in full),-14.6%,
O=C1NCCN1CCN1CCC(c2cn(-c3ccc(F)cc3)c3ccc(Cl)cc23)CC1,,4.11 µM (active)
C[N+](C)(C)CC[N+]1(C)Cc2c(Cl)c(Cl)c(Cl)c(Cl)c2C1,-15.6%,
CC[C@@H](C)Nc1cc(C(=O)NC2CC3CC[C@@H](C2)N3c2ccc(C(=O)C3CC3)cn2)c(C)cc1C(N)=O (stereo not given in full),,0.355 µM (active)
NCc1ccc(S(N)(=O)=O)cc1,-10.6%,
CCC(=O)NC[C@H](Cc1ccc(OCCc2nc(-c3ccccc3)oc2C)cc1)N/C(C)=C\C(=O)c1ccc(C(F)(F)F)cc1,-3.15%,
COc1cc2c(Oc3ccc4[nH]c(C)cc4c3F)ccnc2cc1OCC1(N)CC1,,10 µM (active)
CCN(Cc1ccncc1)C(=O)C(CO)c1ccccc1 (stereo not given),-9.98%,
NC(Cc1ccc(Cl)cc1)C(=O)O (stereo not given),-11% [at 0.587 µM],
COc1ccc([C@@H]2Sc3ccccc3N(CCN(C)C)C(=O)[C@@H]2OC(C)=O)cc1,,inactive
CNC1(C)C2CCC(C2)C1(C)C (stereo not given),-9.67%,
CC(C)(C)Sc1c(CC(C)(C)C(=O)O)n(Cc2ccc(Cl)cc2)c2ccc(OCc3ccc4ccccc4n3)cc12,-23.3%,
CC(=NNC(=O)c1cccc(S(=O)(=O)N2CCOCC2)c1)c1cc(Cl)ccc1O,,4.47 µM (active)
O=C1OC(CN2CCOCC2)CN1/N=C/c1ccc([N+](=O)[O-])o1 (stereo not given),,16.4 µM (active)

SMILES,"activity change, negative = viability loss",Potency
c1ccc2sc(SSc3nc4ccccc4s3)nc2c1,8.38% [at 20 µM],
CO[C@H]1O[C@@H]2O[C@@]3(C)CC[C@H]4[C@H](C)CC[C@@H]([C@H]1C)[C@@]24OO3,5.25%,
CN1C(C)(C)CCCC1(C)C,-6.45%,
COc1cc(C=C2CCC/C(=C\c3ccc(O)c(OC)c3)C2=O)ccc1O,,7.31 µM (active)
CCCCC1(COC(=O)CCC(=O)O)C(=O)N(c2ccccc2)N(c2ccccc2)C1=O,-10.7%,
CC(C)(C)c1ccc(O)c(O)c1,,8.91 µM (active)
O=C(CCCCCCC(=O)N/N=C/c1ccc(N(c2ccccc2)c2ccccc2)cc1)NO,,0.631 µM (active)
C=C1C[C@H]2C=Nc3cc(OCCCOc4cc5c(cc4OC)C(=O)N4CC(=C)C[C@H]4C=N5)c(OC)cc3C(=O)N2C1,,0.1 µM (active)
Cn1cc(/C=C/C(=O)c2cccc(F)c2)cc1/C=C/C(=O)NO,-24.6%,
CC1(C)OC2=C(C(=O)c3ccccc3C2=O)[C@H](NCc2ccccc2)[C@@H]1O,,3.16 µM (active)
CCCCCCCCCCCCCCCCCCOCC(O)CO (stereo not given),3.66%,
COc1cccc(Nc2ncnn3ccc(CN4CC[C@@H](N)[C@H](O)C4)c23)c1,-17.7%,
COC(=O)[C@@H](N)Cc1ccc(O)c(O)c1,-8.67%,
CO[C@H]1/C=C\C=C(\C)C(=O)NC2=CC(=O)C(NCCN(C)C)=C(C[C@@H](C)C[C@H](OC)[C@H](O)[C@@H](C)/C=C(/C)[C@@H]1OC(N)=O)C2=O,,2 µM (active)
CCC1NC(=O)c2cc(S(N)(=O)=O)c(Cl)cc2N1 (stereo not given),2.83%,
COCCNCc1ccc(-c2cc3nccc(Oc4ccc(NC(=S)NC(=O)Cc5ccc(F)cc5)cc4F)c3s2)nc1,,12.6 µM (active)
CCCCCCCCCCCCCCCCOCCCOP(=O)(O)COC(CO)Cn1ccc(N)nc1=O (stereo not given),-24%,
O=C([O-])C[O-].[Pt+2],1.04%,
Cc1c(O)cccc1C(=O)N[C@@H](CSc1ccccc1)[C@H](O)CN1C[C@H]2CCCC[C@H]2C[C@H]1C(=O)NC(C)(C)C,,6.51 µM (active)
Nc1ccc(C(=O)OCC(O)CO)cc1 (stereo not given),-2.29%,
